# According to PubChem BioAssay (NCI):
# Compounds without any hit were thinned out: in the full panel of roughly 83,000, 20% have a hit.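 Compound tested at a single concentration for 48 hours in 96-well plates; a percent growth value below 10 was scored as active.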 A number with no mark means an inactive call. Activity calls are given as the source filed them.
# Legend:
# Test in all cases: NCI-60 one-dose screen, 48 h (100 = growth as untreated, 0 = no growth, -100 = all killed)
# SR leukemia = settings: 10 µM unless noted
# RPMI-8226 leukemia = settings: 10 µM unless noted
# OVCAR-8 ovarian = settings: 10 µM unless noted
# OVCAR-5 ovarian = settings: 10 µM unless noted
# OVCAR-4 ovarian = settings: 10 µM unless noted
# SK-OV-3 ovarian = settings: 10 µM unless noted
# IGROV1 ovarian = settings: 10 µM unless noted
# OVCAR-3 ovarian = settings: 10 µM unless noted
# HS 578T breast = settings: 10 µM
# NCI/ADR-RES ovarian = settings: 10 µM unless noted
# T-47D breast = settings: 10 µM unless noted
# BT-549 breast = settings: 10 µM unless noted
# MDA-MB-435 melanoma = settings: 10 µM unless noted
# SW-620 colon = settings: 10 µM unless noted
# MCF7 breast = settings: 10 µM unless noted
# HCT-116 colon = settings: 10 µM unless noted
# HCC-2998 colon = settings: 10 µM
# KM12 colon = settings: 10 µM unless noted
SMILES,growth (SR leukemia),growth (RPMI-8226 leukemia),growth (OVCAR-8 ovarian),growth (OVCAR-5 ovarian),growth (OVCAR-4 ovarian),growth (SK-OV-3 ovarian),growth (IGROV1 ovarian),growth (OVCAR-3 ovarian),growth (HS 578T breast),growth (NCI/ADR-RES ovarian),growth (T-47D breast),growth (BT-549 breast),growth (MDA-MB-435 melanoma),growth (SW-620 colon),growth (MCF7 breast),growth (HCT-116 colon),growth (HCC-2998 colon),growth (KM12 colon)
COc1ccc(-c2nc(N)ncc2Oc2ccccc2OC)c(O)c1,27.9%,25.7%,35.6%,60.2%,75.7%,24.8%,48.7%,-4.77% (active),36.2%,17.9%,35.5%,36%,-16.6% (active),20.6%,23.4%,15.9%,50.6%,29.5%
CC(=O)O[C@]1(C)C[C@H](O)[C@]2(O)C=CO[C@H](O[C@@H]3O[C@H](CO)[C@@H](O)[C@H](O)[C@H]3O)[C@@H]21,92.3%,104%,110%,103%,99.8%,102%,100%,108%,112%,107%,92%,94.6%,102%,113%,94.4%,98.1%,116%,95.1%
O=C(NO)c1ccc(Cn2c(=O)n(CCc3ccccc3)c(=O)c3ccccc32)cc1,20%,25.8%,20.2%,76.5%,19.2%,26.3%,41%,13.8%,68.9%,57.5%,29%,52.4%,19.1%,20.9%,27.9%,4.18% (active),62.5%,25.2%
Cc1cc(N(CCNc2ccnc3cc(Cl)ccc23)Cc2ccc3c(c2)OCO3)nc(N2CCN(C)CC2)n1,-33.4% (active),-42.3% (active),20.3%,97.2%,36%,67.4%,51.7%,26.5%,34.4%,40.9%,-36.9% (active),21.6%,-62.6% (active),2.88% (active),15.3%,9.43% (active),-30.8% (active),62.6%
COc1cc2c(cc1O)c(=O)n(CCN(C)C)c1c3cc4c(cc3ncc21)OCO4,4.06% (active),-30.3% (active),-9.58% (active),-1.62% (active),-1.86% (active),3.14% (active),0.0353% (active),-39.9% (active),11.4%,-12.6% (active),4.79% (active),-15.5% (active),-59.7% (active),1.96% (active),2.14% (active),2.63% (active),-38.6% (active),-11.6% (active)
O=C(Nc1ccc(N=Nc2ccccc2)cc1)c1cccc2ccccc12,23.3%,66.1%,78.7%,92.5%,75.8%,64.5%,80.4%,37.1%,72.6%,49.3%,66.3%,53.5%,-17.2% (active),40%,42%,36.1%,78.5%,47.7%
CC(C)(C)OC(=O)N1CCC(O)[C@@H](O[Si](c2ccccc2)(c2ccccc2)C(C)(C)C)[C@H]1/C=C/c1ccccc1 (stereo partly specified),32.6%,25.2%,59.5%,71.5%,21.3%,56.3%,60.6%,43.6%,55.8%,69.3%,21.4%,63%,57.4%,50.9%,36.6%,24.9%,44.8%,47%
O=C(NCCO)Nc1ccc(-c2nc(N3CCOCC3)c3cccn3n2)cc1,8.14% (active),7.85% (active),5.91% (active),-11% (active),-15.5% (active),-37.1% (active),-25.9% (active),0.347% (active),-34.5% (active),34.5%,-32.6% (active),-5.61% (active),-6.22% (active),22.3%,7.74% (active),20.4%,24%,14.7%
COc1cc(-c2cc(-c3ccc(Nc4ccnc5cc(Cl)ccc45)cc3)nc(N3CCOCC3)n2)cc(OC)c1OC,-10.7% (active),-5.21% (active),9.73% (active),55.5%,-48.3% (active),98.6%,1.69% (active),-47.7% (active),3.06% (active),9.9% (active),12.8%,24.4%,-35% (active),1.68% (active),4.34% (active),-63.3% (active),18.7%,25.2%
C=CC[n+]1c(/C=C/C=C2\N(C)c3ccccc3C2(C)C)sc2ccc(OC)cc21,11.7%,1.33% (active),12.2%,22.4%,25.1%,-13.8% (active),40.9%,13.3%,53.6%,71.7%,12.1%,14.6%,12.8%,19.9%,6.97% (active),11.6%,30.2%,13.4%
CN(C)CCn1c(=O)c2c3cc4c(cc3n(CCN(C)C)c2c2ccc(Cl)cc21)OCO4,-13.5% (active),44.7%,31.7%,81.4%,61.3%,41.3%,38.4%,83.5%,84.7%,31.4%,57.2%,63.6%,70.7%,-14.7% (active),21.3%,-79.4% (active),81.7%,45.1%
CN1CCN(c2nc(NCCNc3ccnc4cc(Cl)ccc34)c3ccccc3n2)CC1,-23.4% (active),3.82% (active),12.4%,59.9%,-0.851% (active),44.6%,30.2%,17.4%,28.2%,85.5%,0.35% (active),28.3%,-11.4% (active),26.5%,36%,6.36% (active),9.65% (active),29.2%
O=C(Cn1c(=O)ccn(CCCCCCCCOc2ccc(Br)cc2)c1=O)Nc1ccc(Oc2ccc(Cl)cc2)cc1,28.7%,34.2%,63.9%,108%,53.4%,65.3%,77.2%,83.7%,81.8%,42.7%,37.8%,54.1%,65.6%,73%,41.3%,46.5%,75.5%,61.7%
CCOC(=O)C1=C(C)N=C2Sc3cc(OC(F)(F)F)ccc3N2[C@H]1c1ccccn1,26.2%,33.6%,38%,65%,28.3%,39.9%,39.8%,51.5%,63.5%,38.2%,25.1%,59.4%,51.1%,23.6%,41.3%,24.2%,69.4%,32.3%
CSC1=C(N)C(=O)c2[nH]cc(CO)c2C1=N,6.06% (active),-32.9% (active),-62% (active),-76% (active),-95.7% (active),-94.4% (active),-62.5% (active),-74.8% (active),5% (active),-23% (active),-43.8% (active),-93.5% (active),-84.1% (active),-56.2% (active),-41.8% (active),-86.7% (active),-94.1% (active),-63.4% (active)
CCN(CC)CCOc1ccc(/C(=C(\C)c2ccc(Cl)cc2)c2ccc(Cl)cc2)cc1,0.594% (active),14.5%,82.7%,80.2%,78.8%,103%,80%,83%,77.5%,81.5%,55.2%,85.2%,87.1%,30.8%,34.8%,47%,93.6%,40.3%
COc1ccc(C2CC(=O)c3c(O)c(OC)c(OC)c(OC)c3O2)cc1O (stereo unspecified),22.7%,34.3%,26.8%,81.1%,47.9%,40%,48.2%,-5.96% (active),14.8%,3.97% (active),65.9%,64.6%,-46.9% (active),20.2%,24.8%,7.57% (active),12.7%,12.5%
